Source: PubChem BioAssay (EPA / NIEHS)
Results filed as inconclusive are left out. Active and inactive are the calls of the source. The calls were made as follows, unless noted: active = hit-call score of the fitted dose curve at least 0.9, where 1 is the maximum; inconclusive = response in the unintended direction; inactive = score below 0.9.

Assays:
[1] = molecular target: human Dopamine Transporter (DAT), SLC6A3 (gene 6531) (UniProt Q01959); assay: NVS_TR_hDAT: NovaScreen (NVS) Transporter Assay for human Dopamine Transporter (DAT) (AID 2283374);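 also: activity means loss of bound radioligand signal relative to DMSO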
How it was run: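 Extracted human SLC6A3 protein incubated 1 h with radioligand and test chemical; bound fraction separated on filters and counted. Single 25 uM duplicate screen preceded concentration-response follow-up; positive and negative controls on every plate.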

[2] = molecular target: human Norepinephrine Transporter (NET), SLC6A2 (gene 6530) (UniProt P23975); assay: NVS_TR_hNET: NovaScreen (NVS) Transporter Assay for human Norepinephrine Transporter (NET) (AID 2283377);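 also: cell-free membrane protein extracted from CHO cells expressing human NET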;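 as to AC50: displacement of radioligand from human NET seen as loss of scintillation signal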
How it was run: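 In this cell-free binding screen, chemicals at 25 uM (duplicate) compete with a radioligand for CHO-derived human NET over 1 hour, with filter-based radiodetection.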

[3] = molecular target: Estrogen receptor beta (Homo sapiens) (UniProt Q92731); assay: OT_ER_ERbERb_1440: Odyssey Thera (OT) 24-hour HEK293T Protein-Complementation Assay for Estrogen Receptor-beta/-beta Homodimer (AID 2283380);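 also: fluorescence gain from ER beta LBD homodimer complementation read by laser scanning cytometry; scored as signal increase over DMSO baseline for both agonists and antagonists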
How it was run: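 HEK293T cells stably expressing human ER-beta LBD (aa 310-547) PCA homodimer pair, dosed 24 h; formaldehyde-fixed, Draq5-stained. Readout: increase in nuclear (agonist) or nuclear plus cytoplasmic (antagonist) fluorescence intensity versus DMSO, gain-of-signal fitting.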

[4] = molecular target: Estrogen receptor (Homo sapiens) (UniProt P03372); assay: OT_ERa_GFPERaERE_0480: Odyssey Thera (OT) 8-hour HeLa Transcription Induction Assay for Estrogen Receptor (AID 2283381; active = hit-call score of the fitted dose curve at least 0.9, where 1 is the maximum; inactive = score below 0.9)
How it was run: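 Fluorescence microscopy with high-content image analysis measures ERE-driven GFP induction in HeLa cells at 8 h post-dose. Increases fitted against DMSO baseline.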

[5] = molecular target: Estrogen receptor (Homo sapiens) (UniProt P03372); assay: OT_ERa_GFPERaERE_0120: Odyssey Thera (OT) 2-hour HeLa Transcription Induction Assay for Estrogen Receptor (AID 2283382)
How it was run: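 Fluorescence-microscopy images of the GFP-ERα/ERE reporter, scored by high-content image algorithms, give the readout. HeLa exposure lasted 2 h, and only signal increase over DMSO was fitted.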

[6] = molecular target: Retinoic acid receptor RXR-alpha (Homo sapiens) (UniProt P19793); assay: OT_NURR1_NURR1RXRa_0480: Odyssey Thera (OT) 8-hour HEK293T Protein Complementation Assay for Nurr1/retinoid X receptor (RXR) (AID 2283385)
How it was run: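 Interaction of Nurr1 with RXRα read as reconstituted reporter fluorescence in a HEK293T fragment-complementation system, 8 h post-treatment; increase over DMSO baseline analysed.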

[7] = molecular target: Peroxisome proliferator-activated receptor gamma (Homo sapiens) (UniProt P37231); assay: OT_PPARg_PPARgSRC1_0480: Odyssey Thera (OT) 8-hour Protein-Complementation Assay for Peroxisome Proliferator-activated Receptor Gamma / SRC-1 Co-activator (AID 2283387);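 also: nuclear to cytoplasmic split Venus YFP fluorescence ratio reporting PPARg SRC-1 interaction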
How it was run: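 Read-out: 488 nm N/C fluorescence ratio from complemented Venus YFP fragments, ≥350 cells per image, gain-of-signal fitted against DMSO baseline. Fusions of PPARg/SRC-1 with IFP1/IFP2 expressed transiently in HEK293T; compounds applied 8 h.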

[8] = molecular target: Peroxisome proliferator-activated receptor gamma (Homo sapiens) (UniProt P37231); assay: NVS_NR_hPPARg: NovaScreen (NVS) Nuclear Receptor Binding Assay for human Peroxisome Proliferator-activated Receptor gamma (PPARg) (AID 2283370)
How it was run: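 Fluorescence polarization readout of ligand binding to extracted human PPARg, measured at 2 h. Duplicate single-point screen at 25 uM, then concentration-series retesting; activity defined as signal loss versus DMSO.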

[9] = molecular target: Bile acid receptor (Homo sapiens) (UniProt Q96RI1); assay: OT_FXR_FXRSRC1_0480: Odyssey Thera (OT) 8-hour HEK293T Protein-Complementation Assay for Farnesoid X receptor/SRC-1 Co-activator (AID 2283383)
How it was run: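 Binding of FXR to coactivator SRC-1 was read as fluorescence from a reconstituted split reporter in HEK293T cells, 8 h after chemical addition. Only increases in signal versus DMSO were fit.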

[10] = molecular target: Bile acid receptor (Homo sapiens) (UniProt Q96RI1); assay: OT_FXR_FXRSRC1_1440: Odyssey Thera (OT) 24-hour HEK293T Protein-Complementation Assay for Farnesoid X receptor/SRC-1 Co-activator (AID 2283384)
How it was run: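 Protein-fragment complementation: FXR and SRC-1 fused to reporter fragments that reassemble on interaction, read by fluorescence intensity. Human HEK293T cells measured 24 h post-dose; positive-direction fit versus DMSO.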

[11] = molecular target: Norway rat Vesicular Monoamine Transporter (VMAT2), neurotransmitter transporter, Slc18a2 (gene 25549) (UniProt Q01827); assay: NVS_TR_rVMAT2: NovaScreen (NVS) Transporter Assay for Norway rat Vesicular Monoamine Transporter (VMAT2), neurotransmitter transporter (AID 2283376);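 also: actives lower the bound radioligand signal below the DMSO level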
How it was run: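 Binding endpoint from rat forebrain tissue, cell-free; 1 h incubation; filtered radioligand counted; 25 uM duplicate primary then dose series; DMSO negative control.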

[12] = molecular target: mouse Estrogen Receptor alpha (Era), Esr1 (gene 13982) (UniProt P19785); assay: NVS_NR_mERa: NovaScreen (NVS) Nuclear Receptor Binding Assay for mouse Estrogen Receptor alpha (Era) (AID 2283378);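 also: hit means loss of bound radioligand signal relative to DMSO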
How it was run: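 Filter radiodetection of radioligand displacement from extracted receptor protein, measured 18 h post-dose. Single 25 uM concentration in duplicate initially, with concentration-series follow-up. Binding loss fitted relative to DMSO.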

[13] = molecular target: Agonist Androgen Response Element (ARE), AR (gene 367) (UniProt P10275); assay: OT_AR_ARELUC_AG_1440: Odyssey Thera (OT) 24-hour CHO-K1 Luciferase Assay for Agonist Androgen Response Element (ARE) (AID 2283379)
How it was run: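 Luminescence increase above DMSO, read after a 24 h compound treatment of CHO-K1 cells expressing an androgen response element luciferase reporter, gives the single primary endpoint; concentration-response fitting used the positive direction.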

[14] = molecular target: Retinoic acid receptor RXR-alpha (Homo sapiens) (UniProt P19793); assay: OT_NURR1_NURR1RXRa_1440: Odyssey Thera (OT) 24-hour HEK293T Protein Complementation Assay for Nurr1/retinoid X receptor (RXR) (AID 2283386)
How it was run: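 Gain in fluorescence, fitted relative to DMSO, reflects Nurr1–RXRα association in HEK293T cells after 24 h dosing. Bait and prey are each linked to a reporter-protein fragment that reassembles on interaction.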

[15] = molecular target: rat Serotonin Transporter (SERT), Slc6a4 (gene 25553) (UniProt P31652); assay: NVS_TR_rSERT: NovaScreen (NVS) Transporter Assay for rat Serotonin Transporter (SERT) (AID 2283375)
How it was run: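 Radioligand binding with competitive displacement on rat forebrain membrane preparations, counted by filtration and scintillation after 1 h. Primary single-point duplicates at 25 uM; active chemicals followed up in concentration-response. DMSO served as baseline.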

Measured: AC50

Agonist Androgen Response Element (ARE), AR (gene 367), sequence (P10275 whole entry, looked up): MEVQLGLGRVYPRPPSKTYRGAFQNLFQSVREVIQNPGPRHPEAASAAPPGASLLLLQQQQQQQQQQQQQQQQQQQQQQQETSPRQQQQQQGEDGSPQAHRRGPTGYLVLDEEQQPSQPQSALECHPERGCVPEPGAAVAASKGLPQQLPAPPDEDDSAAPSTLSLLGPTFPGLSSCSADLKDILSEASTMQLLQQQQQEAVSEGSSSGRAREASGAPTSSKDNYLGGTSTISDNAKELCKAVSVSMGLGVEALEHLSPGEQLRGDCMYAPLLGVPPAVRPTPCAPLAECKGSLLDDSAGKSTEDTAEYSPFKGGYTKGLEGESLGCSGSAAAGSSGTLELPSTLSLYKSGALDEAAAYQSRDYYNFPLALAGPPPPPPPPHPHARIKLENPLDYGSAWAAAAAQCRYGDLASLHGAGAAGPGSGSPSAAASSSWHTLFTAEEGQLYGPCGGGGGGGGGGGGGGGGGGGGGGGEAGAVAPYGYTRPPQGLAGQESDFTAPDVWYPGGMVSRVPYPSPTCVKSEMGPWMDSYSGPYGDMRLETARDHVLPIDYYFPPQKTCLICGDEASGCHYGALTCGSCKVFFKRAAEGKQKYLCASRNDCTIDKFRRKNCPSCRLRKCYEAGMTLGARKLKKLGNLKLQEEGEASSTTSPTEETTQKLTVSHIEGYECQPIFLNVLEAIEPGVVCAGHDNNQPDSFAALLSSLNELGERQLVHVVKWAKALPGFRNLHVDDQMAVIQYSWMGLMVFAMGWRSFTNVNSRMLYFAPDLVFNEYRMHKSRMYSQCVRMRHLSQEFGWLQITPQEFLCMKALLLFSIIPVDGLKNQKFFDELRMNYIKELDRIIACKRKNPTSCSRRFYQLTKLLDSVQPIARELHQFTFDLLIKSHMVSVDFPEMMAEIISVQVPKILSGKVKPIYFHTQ
Retinoic acid receptor RXR-alpha (Homo sapiens), sequence (P19793 whole entry, looked up, the tested form may be a part): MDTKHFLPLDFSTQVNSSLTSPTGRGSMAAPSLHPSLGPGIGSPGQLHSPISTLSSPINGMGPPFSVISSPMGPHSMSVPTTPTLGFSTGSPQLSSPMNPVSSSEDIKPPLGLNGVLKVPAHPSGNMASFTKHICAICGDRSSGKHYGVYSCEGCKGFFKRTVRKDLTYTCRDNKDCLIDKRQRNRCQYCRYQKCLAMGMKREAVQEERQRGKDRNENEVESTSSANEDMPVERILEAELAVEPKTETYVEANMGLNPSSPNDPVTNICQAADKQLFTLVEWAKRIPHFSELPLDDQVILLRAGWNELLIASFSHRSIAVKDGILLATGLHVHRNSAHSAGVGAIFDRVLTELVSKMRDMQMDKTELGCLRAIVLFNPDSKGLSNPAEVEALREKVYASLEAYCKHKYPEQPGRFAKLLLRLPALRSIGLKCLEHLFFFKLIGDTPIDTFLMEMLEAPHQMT
Estrogen receptor (Homo sapiens), sequence (P03372 whole entry, looked up): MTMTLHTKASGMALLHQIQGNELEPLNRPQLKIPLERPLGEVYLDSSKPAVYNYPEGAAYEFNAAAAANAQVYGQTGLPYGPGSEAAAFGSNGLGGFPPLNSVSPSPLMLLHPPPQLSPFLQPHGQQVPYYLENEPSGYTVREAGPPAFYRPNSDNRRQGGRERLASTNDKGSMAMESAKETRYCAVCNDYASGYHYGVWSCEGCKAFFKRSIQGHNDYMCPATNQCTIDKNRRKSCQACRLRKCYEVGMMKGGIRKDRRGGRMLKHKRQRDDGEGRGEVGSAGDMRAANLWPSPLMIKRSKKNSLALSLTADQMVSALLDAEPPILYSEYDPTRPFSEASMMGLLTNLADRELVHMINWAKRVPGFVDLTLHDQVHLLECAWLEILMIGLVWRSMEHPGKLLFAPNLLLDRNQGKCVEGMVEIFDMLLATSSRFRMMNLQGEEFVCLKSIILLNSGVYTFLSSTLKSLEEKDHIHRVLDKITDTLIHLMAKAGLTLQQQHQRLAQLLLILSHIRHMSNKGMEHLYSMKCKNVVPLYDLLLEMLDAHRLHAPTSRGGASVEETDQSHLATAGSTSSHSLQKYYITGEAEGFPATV
Estrogen receptor beta (Homo sapiens), sequence (Q92731 whole entry, looked up, the tested form may be a part): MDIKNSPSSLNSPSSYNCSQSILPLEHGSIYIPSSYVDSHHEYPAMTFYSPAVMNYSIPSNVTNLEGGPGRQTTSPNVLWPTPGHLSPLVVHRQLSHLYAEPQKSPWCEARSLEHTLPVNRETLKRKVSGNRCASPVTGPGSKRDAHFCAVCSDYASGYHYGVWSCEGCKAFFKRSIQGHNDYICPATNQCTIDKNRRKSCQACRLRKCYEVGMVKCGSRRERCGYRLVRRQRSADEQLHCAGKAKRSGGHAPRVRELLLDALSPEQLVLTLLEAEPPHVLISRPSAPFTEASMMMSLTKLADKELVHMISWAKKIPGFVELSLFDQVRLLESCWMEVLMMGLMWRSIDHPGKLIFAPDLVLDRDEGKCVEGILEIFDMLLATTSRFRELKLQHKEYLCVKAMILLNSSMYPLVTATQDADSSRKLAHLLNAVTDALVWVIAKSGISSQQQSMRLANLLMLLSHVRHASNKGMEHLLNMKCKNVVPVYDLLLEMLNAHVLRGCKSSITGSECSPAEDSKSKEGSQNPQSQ
Bile acid receptor (Homo sapiens), sequence (Q96RI1 whole entry, looked up, the tested form may be a part): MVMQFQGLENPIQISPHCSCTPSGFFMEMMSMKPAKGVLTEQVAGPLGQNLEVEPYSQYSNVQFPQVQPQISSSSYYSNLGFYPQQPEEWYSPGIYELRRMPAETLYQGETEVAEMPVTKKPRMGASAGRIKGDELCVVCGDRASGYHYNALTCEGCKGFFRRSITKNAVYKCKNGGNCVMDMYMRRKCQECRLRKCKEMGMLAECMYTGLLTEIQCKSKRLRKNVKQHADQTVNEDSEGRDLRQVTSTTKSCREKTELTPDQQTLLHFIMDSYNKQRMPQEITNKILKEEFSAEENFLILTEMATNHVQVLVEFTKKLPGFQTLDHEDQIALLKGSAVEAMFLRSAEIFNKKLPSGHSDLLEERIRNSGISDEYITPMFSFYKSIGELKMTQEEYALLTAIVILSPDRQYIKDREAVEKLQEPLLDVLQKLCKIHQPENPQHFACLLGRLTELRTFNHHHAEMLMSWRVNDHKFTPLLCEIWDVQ
human Dopamine Transporter (DAT), SLC6A3 (gene 6531), sequence (Q01959 whole entry, looked up): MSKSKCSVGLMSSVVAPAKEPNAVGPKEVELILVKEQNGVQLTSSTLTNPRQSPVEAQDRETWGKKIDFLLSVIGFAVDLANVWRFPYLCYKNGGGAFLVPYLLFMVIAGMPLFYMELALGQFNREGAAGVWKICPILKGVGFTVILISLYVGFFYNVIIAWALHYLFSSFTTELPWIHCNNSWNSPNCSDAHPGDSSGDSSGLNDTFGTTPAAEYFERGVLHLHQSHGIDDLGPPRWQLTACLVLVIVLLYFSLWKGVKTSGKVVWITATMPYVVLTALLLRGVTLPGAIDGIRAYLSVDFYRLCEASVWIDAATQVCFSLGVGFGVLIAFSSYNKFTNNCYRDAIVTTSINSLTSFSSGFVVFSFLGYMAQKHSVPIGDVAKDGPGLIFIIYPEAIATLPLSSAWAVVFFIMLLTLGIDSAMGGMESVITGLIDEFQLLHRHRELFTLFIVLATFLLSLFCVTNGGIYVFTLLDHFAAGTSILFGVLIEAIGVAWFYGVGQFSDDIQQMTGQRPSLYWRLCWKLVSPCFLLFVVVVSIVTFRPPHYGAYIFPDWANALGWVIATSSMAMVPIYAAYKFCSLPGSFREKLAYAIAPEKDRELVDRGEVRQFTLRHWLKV
Norway rat Vesicular Monoamine Transporter (VMAT2), neurotransmitter transporter, Slc18a2 (gene 25549), sequence (Q01827 whole entry, looked up): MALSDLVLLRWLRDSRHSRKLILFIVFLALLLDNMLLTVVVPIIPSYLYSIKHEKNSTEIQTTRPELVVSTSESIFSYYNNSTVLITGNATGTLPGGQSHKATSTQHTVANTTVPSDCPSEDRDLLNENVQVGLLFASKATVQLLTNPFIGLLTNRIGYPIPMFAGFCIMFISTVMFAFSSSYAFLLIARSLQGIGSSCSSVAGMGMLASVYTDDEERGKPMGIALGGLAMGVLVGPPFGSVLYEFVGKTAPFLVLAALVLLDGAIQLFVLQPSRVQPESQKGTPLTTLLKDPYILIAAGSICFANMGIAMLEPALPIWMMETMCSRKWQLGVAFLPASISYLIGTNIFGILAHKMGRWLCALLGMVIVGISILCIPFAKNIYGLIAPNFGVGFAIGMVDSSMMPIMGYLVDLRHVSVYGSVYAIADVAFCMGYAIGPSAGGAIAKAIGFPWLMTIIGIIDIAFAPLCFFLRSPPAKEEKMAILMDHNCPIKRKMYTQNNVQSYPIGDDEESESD
Peroxisome proliferator-activated receptor gamma (Homo sapiens), sequence (P37231 whole entry, looked up, the tested form may be a part): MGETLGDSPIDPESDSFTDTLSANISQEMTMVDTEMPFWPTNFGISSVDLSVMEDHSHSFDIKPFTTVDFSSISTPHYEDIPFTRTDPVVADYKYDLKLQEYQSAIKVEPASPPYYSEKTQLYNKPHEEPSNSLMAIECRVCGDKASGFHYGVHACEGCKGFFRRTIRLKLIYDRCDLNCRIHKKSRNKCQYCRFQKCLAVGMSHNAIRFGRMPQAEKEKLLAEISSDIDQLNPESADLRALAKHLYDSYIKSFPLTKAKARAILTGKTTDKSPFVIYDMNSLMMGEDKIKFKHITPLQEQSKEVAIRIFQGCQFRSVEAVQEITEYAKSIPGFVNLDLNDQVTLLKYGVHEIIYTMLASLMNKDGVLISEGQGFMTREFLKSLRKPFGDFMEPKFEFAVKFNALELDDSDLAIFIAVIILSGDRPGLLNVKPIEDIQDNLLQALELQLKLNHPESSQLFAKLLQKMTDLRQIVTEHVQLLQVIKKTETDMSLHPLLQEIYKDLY

CCOP(=S)(OCC)SCSP(=S)(OCC)OCC
active: [1] 25 µM | [3] 17.5 µM | [5] 10.9 µM
inactive: [2] | [4] | [6] | [7]

O=C(OC1CCCCC1)c1ccccc1C(=O)OC1CCCCC1
active: [9] 40.1 µM | [10] 61.8 µM | [6] 44.6 µM
inactive: [8] | [4] | [5] | [7]

CCCCC(CC)CO[N+](=O)[O-] (stereo not given)
inactive: [11]

O=Cc1cccc(Oc2ccccc2)c1
active: [1] 5.52 µM

C=CC(=O)OCCCCCC(C)C
inactive: [12] | [13] | [3] | [4] | [5] | [9] | [10] | [7]

c1cc[c]([Hg][c]2ccccc2)cc1
active: [9] 29 µM | [10] 51.6 µM | [6] 29.7 µM | [14] 63.4 µM
inactive: [13] | [3] | [4] | [5] | [7]

O=C(O)C(Cl)(Cl)Cl
inactive: [11] | [6] | [7]

Oc1c(I)cc(I)cc1I
active: [2] 25 µM

O=C(Cl)c1ccc(Cl)cc1
inactive: [11] | [2]

CCOC(=O)Nc1cccc(OC(=O)Nc2ccccc2)c1
active: [2] 3.25 µM
inactive: [12] | [3] | [4] | [5] | [6] | [7]

COc1cccc(C=O)c1
inactive: [11]

CC(C)OC(=O)Nc1ccccc1
inactive: [4] | [5] | [6] | [7]
active: [12] 5.18 µM

O=[N+]([O-])c1ccc2c3c(cccc13)CC2
active: [15] 18.2 µM

COP(=S)(OC)Oc1ccc(S(=O)(=O)N(C)C)cc1
inactive: [11]

O=C/C=C/c1ccccc1
inactive: [8] | [4] | [5] | [6] | [14] | [7]

O=C1CCCN1
inactive: [12] | [4] | [5] | [10] | [7]

CCCCCCCCC(=O)NCc1ccc(O)c(OC)c1
inactive: [11]

COP(=S)(OC)Oc1cc(Cl)c(Cl)cc1Cl
inactive: [2]

O=C(NCO)NCO
active: [8] 25 µM
inactive: [4] | [5] | [14] | [7]

O=C(CCl)CCl
inactive: [12]

CC(C)(c1ccccc1)c1ccc(O)c(C(C)(C)c2ccccc2)c1
inactive: [1] | [2] | [12] | [3] | [4] | [5] | [7]

Fc1ccc(C2(Cn3cncn3)OC2c2ccccc2Cl)cc1 (stereo not given)
inactive: [12] | [4] | [5] | [9] | [6] | [7]
active: [3] 19.2 µM | [10] 18.9 µM

CCC[CH2][Sn]([Cl])([Cl])[Cl]
inactive: [8] | [4] | [5] | [9] | [10] | [6]

Cl/C=C/Cl
inactive: [12] | [4] | [5] | [6]

C[C@]12CC[C@H](O)CC1=CC[C@@H]1[C@@H]2CC[C@]2(C)C(=O)CC[C@@H]12
active: [12] 2.17 µM | [3] 3.34 µM
inactive: [6] | [14]

ClCC(Cl)CCl
inactive: [12] | [6] | [14]

Cc1cc(Cl)ccc1O[C@H](C)C(=O)O
inactive: [2]

CC1(C)CCC(Cc2ccc(Cl)cc2)C1(O)Cn1cncn1 (stereo not given)
active: [9] 24.3 µM | [10] 31.6 µM
inactive: [12] | [4] | [5] | [6] | [7]

O=c1[nH]c(=O)[nH]c(=O)[nH]1
inactive: [3] | [14] | [7]
active: [13] 17.2 µM

O=C(Cc1ccccc1)c1ccccc1
inactive: [4] | [5] | [9] | [10] | [6]

Oc1cccc2cccnc12
inactive: [3] | [9] | [7]

CC(C#N)CCC#N (stereo not given)
inactive: [3] | [4] | [5] | [14] | [7]
